An excerpt weighted towards active compounds, which were near 2.5% of everything screened.
ASK1 inh – human ASK1 kinase inhibition, primary screen; 22,000 tested, 0.99% active; AlphaScreen MKK6 phosphorylation by ASK1, luminescence; inhibition, % at 7.44 µM; in the data active = inhibition above about 35%;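 also: 0% = median of compound wells and 100% = no enzyme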
ULK1 primary – inhibitors of human ULK1 kinase; inhibition, % at 5.96 µM; O75385; AlphaScreen Atg13 phosphorylation by ULK1, luminescence; 30,000 tested, 1.9% active; in the data active = inhibition above about 43%;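 also: 0% = median of compound wells and 100% = no enzyme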
Target sequence (O75385 whole entry, looked up): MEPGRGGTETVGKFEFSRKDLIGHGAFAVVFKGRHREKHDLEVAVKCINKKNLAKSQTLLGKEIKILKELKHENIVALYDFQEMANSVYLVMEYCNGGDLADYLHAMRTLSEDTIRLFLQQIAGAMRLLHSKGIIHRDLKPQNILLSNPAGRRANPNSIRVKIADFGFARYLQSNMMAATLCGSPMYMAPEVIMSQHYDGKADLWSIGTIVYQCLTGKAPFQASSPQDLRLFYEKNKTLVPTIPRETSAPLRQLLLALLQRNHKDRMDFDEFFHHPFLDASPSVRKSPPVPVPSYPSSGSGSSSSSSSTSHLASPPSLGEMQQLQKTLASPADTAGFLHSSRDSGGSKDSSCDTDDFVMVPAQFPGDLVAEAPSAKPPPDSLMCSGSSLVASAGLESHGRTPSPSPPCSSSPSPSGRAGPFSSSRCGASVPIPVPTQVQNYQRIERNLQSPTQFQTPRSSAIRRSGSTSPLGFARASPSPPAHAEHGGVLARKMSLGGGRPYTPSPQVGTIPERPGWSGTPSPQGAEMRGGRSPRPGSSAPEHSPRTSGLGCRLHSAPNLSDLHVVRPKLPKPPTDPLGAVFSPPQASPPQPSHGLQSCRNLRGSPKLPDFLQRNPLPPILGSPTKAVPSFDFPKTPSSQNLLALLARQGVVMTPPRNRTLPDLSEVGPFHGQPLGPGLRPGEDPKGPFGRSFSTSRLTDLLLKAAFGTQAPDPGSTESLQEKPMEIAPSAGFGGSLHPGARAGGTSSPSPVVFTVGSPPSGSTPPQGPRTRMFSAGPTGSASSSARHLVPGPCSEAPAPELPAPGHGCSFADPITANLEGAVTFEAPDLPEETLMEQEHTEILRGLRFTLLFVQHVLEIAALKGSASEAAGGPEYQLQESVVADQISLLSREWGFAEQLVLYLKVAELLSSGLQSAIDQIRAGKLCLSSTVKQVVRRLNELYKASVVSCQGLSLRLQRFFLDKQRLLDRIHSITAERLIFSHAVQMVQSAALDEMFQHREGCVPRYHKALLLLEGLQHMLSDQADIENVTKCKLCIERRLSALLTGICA
* hit, by the source's call; · = no result given.

SMILES	ASK1 inh	ULK1 primary
Cc1noc(C)c1-c1nc2c(NCCO)ncnc2n1C(C)C	-13.7	-8.3
CC(=O)c1cccc(-c2nc3ccc(C(=O)NCc4cccnc4)cc3s2)c1	2.9	0.3
Cc1cnc(-c2ccc(N3CCOCC3)nc2)nc1Nc1ccc(N2CCOCC2)cc1	15.9	52.1*
CC(C)n1c(-c2ccc(C(N)=O)cc2)nc2c(NCCOc3ccccc3)ncnc21	1.9	-10.2
Cc1cc(-c2ccc3nc(C4COc5ccccc5C4)sc3c2)ccn1 (centres undefined)	-2.2	-3.1
Oc1c(I)cc(I)c2cccnc12	·	51.1*
O=C(Nc1ccc(N2CCOCC2)cc1)c1ccnc(NCc2ccc3c(c2)OCO3)c1	-18.9	44.6*
CN(C)c1cccc(Nc2nc(NC3CC3)c3[nH]cnc3n2)c1	33.7	42.7*
CCCNc1nc(Nc2cccc(N(C)C)c2)nc2cc(OC)c(OC)cc12	25.4	4.1
CN(C)CCOc1cc(-c2cn[nH]c2)ccc1NC(=O)[C@@H]1Cc2ccccc2C(=O)N1	-7.8	-4.5
CCCNc1nc(-c2cccc(N)c2)nc2nc[nH]c12	-2.3	-9.4
COc1cc(Nc2ncc(C)c(NC3CC3)n2)cc(OC)c1OC	19.8	64.7*
COc1ccccc1OCc1nc2ccc(-c3ccnc(N)n3)cc2[nH]1	-1.4	47.6*
CNC(=O)c1cc(F)ccc1Nc1cc(Nc2cc(-c3cncnc3)nc(C)n2)ncc1C(F)(F)F	9.1	58.2*
FC(F)(F)c1ccc(Cn2cnc3c(NCCN4CCOCC4)nc(-c4csc5ccccc45)nc32)cc1	-1.9	-67.1
CC(C)n1cnc2c(NCCN3CCOCC3)nc(Nc3ccncn3)nc21	-18.7	9.4
CC(C)n1c(-c2ccc(C(=O)N3CCN(C)CC3)cc2)nc2c(N)ncnc21	-3.5	2.5
c1cncc(CNc2nc(Nc3ccc4c(c3)OCO4)c3ncn(-c4ccsc4)c3n2)c1	28.6	52.9*
Cn1cc(-c2cc(Nc3ccc(N4CCOCC4)cc3)ncc2F)cn1	1.1	25.2
CCNc1nc(Nc2cc(OC)c(OC)c(OC)c2)c2ncn(Cc3ccc(C(F)(F)F)cc3)c2n1	14.7	-47.1
COc1cc(Nc2nc(NCc3ccc4c(c3)OCO4)nc3nc[nH]c23)cc(OC)c1OC	21.1	-13.8
c1ccc(OCCNc2nc(Nc3ccncc3)nc3c2ncn3C2CCCCC2)cc1	-2.1	5.0
c1ccc(-n2cnc3c(NCc4nc5ccccc5[nH]4)nc(-c4csc5ccccc45)nc32)cc1	6.7	-14.8
N[C@H](Cc1cccc(F)c1)c1nc2ncc(-c3ccncc3)cc2[nH]1	2.0	1.0
Cc1nc(-c2ccccc2F)cc(N2CCN(C)CC2)n1	·	-6.7
SMILES	ASK1 inh	ULK1 primary
COc1cc(Nc2nc(NC3CC3)c3[nH]cnc3n2)cc(OC)c1OC	-5.9	62.3*
COc1cc(Nc2nc(Nc3ccc4c(c3)OCO4)c3[nH]cnc3n2)cc(OC)c1OC	5.7	52.2*
NC(=O)c1ccc(-c2cc(NCCCN3CCCC3=O)ncn2)cc1	2.4	3.9
O=C(Nc1ccc2[nH]ncc2c1)[C@H]1CCCN1	-12.0	44.6*
O=C(OCCO)c1ccccc1O	·	-0.2
CC(=O)Nc1cc(-c2ccnc(N)n2)ccc1NC(=O)COc1cccc(C)c1	0.8	10.8
CCCNC(=O)c1ccc2nc(-c3ccc(OC)nc3)sc2c1	3.8	-11.1
CCCNc1cc(C)nc(NCC)n1	-18.8	-24.4
O=C(Nc1ccc2[nH]ncc2c1)C1CCN(C(=O)C(O)c2ccc(F)cc2)CC1 (centres undefined)	12.7	7.5
COc1cc(Nc2cc(Nc3ccccc3C(N)=O)ccn2)ccc1N1CCOCC1	-4.6	5.0
CC(C)n1c(N2CCN(Cc3ccc4c(c3)OCO4)CC2)nc2c(NCc3cccc(C(F)(F)F)c3)ncnc21	13.7	-12.2
CCC(=N)c1ccc(OC)c2cccc(NC)c12	·	64.4*
CC(=O)Nc1ccc(Nc2cc(Nc3ccncn3)ncn2)cc1	10.7	62.3*
O=C(NCc1ccccc1)c1ccc2nc(Nc3ccc(C(F)(F)F)cc3)sc2c1	-21.1	-20.3
CCN(CC)C(=O)C1CCCN(c2nc(NCc3ccccc3)c3cc(OC)c(OC)cc3n2)C1 (centres undefined)	-5.9	-4.0
NC(=O)c1ccccc1Nc1nc(Nc2ccc(N3CCOCC3)cc2F)ncc1Cl	-80.9	82.9*
CCCNc1nc(Nc2ccc3ncccc3c2)nc2nc[nH]c12	-26.8	49.0*
COc1ccc(CCNC(=O)Cc2cn(-c3ccc(N4CCCC4CO)nn3)c3ccccc23)cc1 (centres undefined)	-3.7	4.2
Cc1ccc(-c2cccc3cnc(NC4CCN(C(=O)N5CCCC5)C4)nc23)cn1 (centres undefined)	12.9	25.7
O=C(NCc1cccnc1)c1ccnc(Nc2ccc(-n3ccnc3)cc2)c1	-0.7	12.7
CN1CCN(C(=O)c2ccc(-c3ncc(C(=O)NCCOc4ccccc4)s3)cc2)CC1	4.3	5.7
COc1ccc(-c2cccc(C(=O)NCCCN3CCCC3=O)n2)cc1	-22.2	-4.7
O=C(NCCCN1CCCC1=O)c1cccc(Nc2ccccc2)n1	-10.5	-3.0
c1cncc(CNc2nc(NC3CC3)c3[nH]cnc3n2)c1	-3.9	-5.8
O=C(NC1CCN(Cc2ccccc2)CC1)c1cnc(N2CCc3ccccc3C2)s1	-10.6	8.1
SMILES	ASK1 inh	ULK1 primary
COC1/C=C\O[C@@]2(C)Oc3c(C)c(O)c4c(c3C2=O)C2(C=C(NC(=O)/C(C)=C\C=C/C(C)C(O)[C@@H](C)C(O)C(C)C(OC(C)=O)[C@@H]1C)C4=O)OCC(=O)O2 (some centres undefined)	·	4.3
NC(=O)c1ccccc1Nc1nc(Nc2ccc(F)cc2)ncc1Cl	-66.1	84.9*
Cc1ccccc1OCc1nc2ccc(-c3cn[nH]c3)cc2c(=O)[nH]1	14.1	-14.0
O=C(Nc1ccc2[nH]ncc2c1)[C@@H]1CCCN1	3.4	38.2
Cn1cnc(-c2ccccc2Nc2nc(Nc3ccc(N4CCOCC4)cc3)ncc2Cl)n1	11.1	-11.5
O=C(Nc1ccc2[nH]ncc2c1)[C@H](O)c1ccccc1	-5.2	48.6*
Cc1ccc2c(c1)CC(C(=O)Nc1ccc(-c3cn[nH]c3)cc1OCC(=O)N(C)C)CO2 (centres undefined)	9.4	-5.0
Cc1cc(Nc2ccc(N3CCOCC3)cc2)nc(Nc2ccccc2)n1	42.0*	6.6
Oc1ccc(CCNc2nc(N3CCN(Cc4ccc5c(c4)OCO5)CC3)nc3c2ncn3-c2ccccc2)cc1	29.8	10.3
CNC(=O)c1ccccc1Nc1cc(Nc2ccc(F)cc2OC)ncc1C(F)(F)F	-1.4	87.1*
CCOC(=O)c1oc2cc(NC(=O)c3ccc(F)cc3)ccc2c1C	·	7.0
COc1cc2nc(-c3ccc(N4CCOCC4)nc3)nc(Nc3cc(OC)c(OC)c(OC)c3)c2cc1OC	0.9	-5.5
CC(C)n1cnc2c(NCCN3CCOCC3)nc(-c3ccccc3)nc21	-0.4	3.0
O=C(Nc1ccc(Cn2cncn2)cc1)c1cc(-c2ccccc2)n[nH]1	1.7	-16.9
CC(C)[C@@H](O)C(=O)N[C@H]1CC[C@@H](C(=O)Nc2ccc3[nH]ncc3c2)C1	13.2	1.3
N#Cc1cc(-c2ccnc(Nc3ccc(N4CCOCC4)cc3)n2)cc(N2CCN(C3CC3)CC2)c1	-6.3	7.7
CN(C)c1ccc(C(=C2C=CC(=[N+](C)C)C=C2)c2ccc(N(C)C)cc2)cc1	·	79.8*
NC(=O)c1ccccc1Nc1nc(Nc2ccc(N3CCCC3=O)cc2)ncc1Cl	-99.5	92.0*
COc1ccc(CCNc2nc(Nc3cc(OC)c(OC)c(OC)c3)nc3nc[nH]c23)cc1	14.3	68.7*
c1ccc(CNc2ncnc3nc(N4CCN(Cc5ccc6c(c5)OCO6)CC4)[nH]c23)cc1	0.2	-12.9
Cn1cc(-c2cc(Nc3ccc(N4CCOCC4)cc3)ncc2Cl)cn1	-0.7	61.5*
c1cc(Nc2nc(NC3CC3)c3[nH]cnc3n2)ccn1	-24.5	51.5*
COc1cccc(CNS(=O)(=O)c2ccc(-c3ncnc4[nH]cc(C)c34)cc2)c1	-0.5	59.5*
O=C(Nc1nc2c(s1)CN(Cc1ccccc1)CC2)C1CCCCC1	·	0.1
NS(=O)(=O)c1ccc(Nc2nccc(-c3ccccc3)n2)cc1	7.8	6.6

From PubChem
